This note sets out measurements from PubChem BioAssay (Tox21).

Molecules are shown by their SMILES. “And” between values parts separate entries of the source, which are not always exact repeats. Equal entries are not always repeated. Records with an inconclusive call do not appear. The source made the active and inactive calls. Unless noted, the call rests on the fitted dose curve; in most records, active means well fitted curve in the direction sought with a large enough effect in the repeat runs; inconclusive means weak or mixed curves; inactive means no such curve, though single readings can be large; an effect the other way counts as inactive or inconclusive.

Test [1] in a line: qHTS assay to identify small molecule antagonists of the thyroid receptor (TR) signaling pathway - cell viability counter screen (AID 743064). Further: nearly all actives have a fitted effect of over 50% in size. Further: potency means the concentration at half of the fitted maximal effect. An outline of the steps: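 Viability of T3-stimulated (1 nM final) GH3.TRE-Luc cells is measured by CellTiter-Fluor fluorescence after 23.5 h compound exposure at 37 °C plus 30 min reagent incubation.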
Test [2] is described as follows: qHTS assay to identify small molecule antagonists of the thyroid receptor (TR) signaling pathway (AID 743065). Further: nearly all actives have a fitted effect of over 55% in size. Further: potency means the concentration at half of the fitted maximal effect. An outline of the steps:
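Antagonism measured as loss of luciferase signal in GH3 cells stably carrying a TRE-luciferase reporter, co-treated with compound and T3 (1 nM final) for 23.5 h at 37 C. Viability was read in the same well by CellTiter-Fluor.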
Background: In qHTS, concentration-response curves come from the screen itself.

The subject of test [3] is thyroid hormone receptor (rat, GH3 cells). The test is described as follows: qHTS assay to identify small molecule agonists of the thyroid receptor (TR) signaling pathway (AID 743066; calls by dose curve).
Test [4] deals with Estrogen receptor (Homo sapiens) (UniProt P03372). The test is described as follows: qHTS assay to identify small molecule antagonists of the estrogen receptor alpha (ER-alpha) signaling pathway (AID 743069; active means well fitted curve in the direction sought with a large enough effect in the signal ratio in the repeat runs, not every such curve was filed as active; the % refers to the signal ratio). The essentials: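 Antagonist mode: compounds in DMSO were co-added with 17beta-estradiol to ER-alpha-bla HEK293 cells (2% charcoal-stripped serum) and left 18 h at 37C. Reporter inhibition was measured as FRET fluorescence after 2 h LiveBLAzer substrate at room temperature.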
Chain of Estrogen receptor (Homo sapiens) (P03372 whole entry, looked up): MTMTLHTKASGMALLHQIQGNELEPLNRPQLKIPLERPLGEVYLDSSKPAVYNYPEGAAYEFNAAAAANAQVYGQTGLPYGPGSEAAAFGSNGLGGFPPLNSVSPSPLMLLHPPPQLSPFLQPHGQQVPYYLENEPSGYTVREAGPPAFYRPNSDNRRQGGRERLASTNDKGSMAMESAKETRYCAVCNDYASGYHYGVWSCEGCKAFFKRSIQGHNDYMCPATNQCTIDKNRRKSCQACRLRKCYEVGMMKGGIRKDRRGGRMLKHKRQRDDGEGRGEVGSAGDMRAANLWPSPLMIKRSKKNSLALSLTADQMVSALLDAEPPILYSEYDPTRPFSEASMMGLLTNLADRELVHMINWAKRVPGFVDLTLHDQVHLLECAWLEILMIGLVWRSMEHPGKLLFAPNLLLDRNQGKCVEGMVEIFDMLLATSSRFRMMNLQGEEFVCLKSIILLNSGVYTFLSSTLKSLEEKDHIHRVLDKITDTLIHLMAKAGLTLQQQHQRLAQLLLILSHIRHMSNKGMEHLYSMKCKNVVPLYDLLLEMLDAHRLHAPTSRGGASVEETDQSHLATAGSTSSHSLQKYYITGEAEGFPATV

Test [5] is described as follows: qHTS assay to identify small molecule antagonists of the estrogen receptor alpha (ER-alpha) signaling pathway - cell viability counter screen (AID 743074; calls by dose curve;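 further: HEK293 cells carrying ER-alpha-UAS-bla reporter stimulated with 17beta-estradiol; nearly all actives have a fitted effect of over 45% in size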; further: potency means the concentration at half of the fitted maximal effect).
Test [6] deals with Estrogen receptor (Homo sapiens) (UniProt P03372). The test is described as follows: qHTS assay to identify small molecule agonists of the estrogen receptor alpha (ER-alpha) signaling pathway (AID 743075; calls by dose curve;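 further: HEK293 GripTite cells with ER-alpha and UAS-driven beta-lactamase reporter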).
For test [7] the target is unchanged. The test is described as follows: qHTS assay to identify small molecule agonists of the estrogen receptor alpha (ER-alpha) signaling pathway using the BG1 cell line (AID 743079). Further: nearly all actives have a fitted effect of over 20% in size. Further: potency means the concentration at half of the fitted maximal effect.
Test [8] in a line: qHTS assay to identify small molecule antagonists of the estrogen receptor alpha (ER-alpha) signaling pathway using the BG1 cell line (AID 743080; calls by dose curve;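 further: BG1 cells stimulated with 17beta-estradiol alongside compound; series mostly up to about 70 µM; nearly all actives have a fitted effect of over 25% in size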). An outline of the steps: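 BG1-Luc-4E2 cells (endogenous full-length ER-alpha, 4xERE luciferase) hormone-starved 5 days in charcoal-stripped FBS, plated 4,000/well for 24 h, then compound plus 17beta-estradiol for 21.5 h at 37 C; ONE-Glo luminescence read.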

Test [9] can be described thus: qHTS assay to identify small molecule antagonists of the estrogen receptor alpha (ER-alpha) signaling pathway using the BG1 cell line - cell viability counter screen (AID 743081).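 Further: compound given together with 17beta-estradiol as the ER stimulus; series mostly up to about 70 µM; nearly all actives have a fitted effect of over 45% in size.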
The next test deals with Aromatase (Homo sapiens) (UniProt P11511). Put plainly: qHTS assay to identify aromatase inhibitors (AID 743083). Further: series mostly up to about 70 µM; nearly all actives have a fitted effect of over 55% in size.
Chain of Aromatase (Homo sapiens) (P11511 whole entry, looked up): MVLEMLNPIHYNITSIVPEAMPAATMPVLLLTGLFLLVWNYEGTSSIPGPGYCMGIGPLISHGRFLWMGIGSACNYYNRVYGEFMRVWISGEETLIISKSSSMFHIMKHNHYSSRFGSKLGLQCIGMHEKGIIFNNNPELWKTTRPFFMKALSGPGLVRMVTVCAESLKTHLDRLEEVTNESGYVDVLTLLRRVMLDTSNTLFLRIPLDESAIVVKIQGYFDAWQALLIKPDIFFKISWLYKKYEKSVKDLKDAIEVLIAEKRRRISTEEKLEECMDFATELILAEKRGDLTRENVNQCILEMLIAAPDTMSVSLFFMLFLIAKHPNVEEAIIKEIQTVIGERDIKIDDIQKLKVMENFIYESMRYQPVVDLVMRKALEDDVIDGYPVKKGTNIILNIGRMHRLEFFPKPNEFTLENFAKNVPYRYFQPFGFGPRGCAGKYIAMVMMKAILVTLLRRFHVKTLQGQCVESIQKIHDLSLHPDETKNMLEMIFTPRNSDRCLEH

As for `O=c1[nH]c2cc(C(F)(F)F)c(N3CCOCC3)cc2n(CP(=O)(O)O)c1=O`, the Potency entry in [1], in test [2], in test [3], in test [4], in test [5] and in test [6] was “inactive” in each case. Also, the Potency entry (in test [7]; in test [8]; in test [9]; in the test with Aromatase (Homo sapiens)) was “inactive” each time.
Turning to `CC(C)(C)S`, the Potency entry in test [1], in test [2], in test [3], in test [4], in test [5] and in test [6] was “inactive” each time. For the same compound, the Potency result (in test [7]; in [8]; in [9]; in the test with Aromatase (Homo sapiens)) was “inactive” throughout.
With `COc1cc(NCc2ccc3nc(N)nc(N)c3c2C)cc(OC)c1OC`, the Potency in test [1] is 8.41 µM (active); in test [2] it was 668 nM (active); in test [5], 0.213 µM (active). For the same compound, the Potency entry in test [3], in test [4], in [6] and in [7] was “inactive” throughout.
`c1ccc2sc(SSc3nc4ccccc4s3)nc2c1`: the Potency result in test [1], in [2], in [3], in test [4], in test [5] and in [6] was “inactive” throughout. The Potency entry (in test [7]; in test [8]; in test [9]; with Aromatase (Homo sapiens)) was “inactive” in each case.
`O=[N+]([O-])c1ccc2ncccc2c1`: the Potency result in test [1], in test [2], in test [3], in test [4], in test [5] and in test [6] was “inactive” throughout. The Potency entry (in [7]; in [9]; with Aromatase (Homo sapiens)) was “inactive” each time.
Turning to `CCC(CO)(CO)[N+](=O)[O-]`, the Potency entry in [1], in test [2], in [3], in [4], in [5] and in [6] was “inactive” throughout. For the same compound, the Potency result (in [7]; in test [8]; in test [9]; with Aromatase (Homo sapiens)) was “inactive” in each case.
Regarding `CC[C@H]1OC(=O)[C@H](C)[C@@H](O[C@H]2C[C@@](C)(OC)[C@@H](O)[C@H](C)O2)[C@H](C)[C@@H](O[C@@H]2O[C@H](C)C[C@H](N(C)C)[C@H]2O)[C@](C)(O)C[C@@H](C)CN(C)[C@H](C)[C@@H](O)[C@]1(C)O`, the Potency in test [1] is 29.8 µM (active) and 40.5 µM (active); in test [2], 29.8 µM (active) and 36.1 µM (active). Besides, the Potency result in test [3], in test [4], in test [5], in test [6], in test [7] and in test [8] was “inactive” each time. For the same compound, the Potency entry (in [9]; with Aromatase (Homo sapiens)) was “inactive” each time.
`O=CNNC=O`: the Potency result in [1], in test [2], in test [3], in test [4], in test [5] and in [6] was “inactive” in each case. For the same compound, the Potency result (in [7]; in [8]; in test [9]; with Aromatase (Homo sapiens)) was “inactive” throughout.
With `O=P(O)(O)Oc1ccccc1`, the Potency result in test [1], in [2], in test [3], in [4], in [5] and in [6] was “inactive” in each case. Besides, the Potency entry (in [7]; in [8]; in test [9]; with Aromatase (Homo sapiens)) was “inactive” throughout.
`COc1cc(C(C)=O)ccc1OCCCN1CCC(c2noc3cc(F)ccc23)CC1`: the figures for the Potency in test [1] and in [2] were 21.1 µM (active) and 23700 nM (active), respectively. For the same compound, the Potency result in test [3], in test [4], in [5], in test [6], in test [7] and in [8] was “inactive” each time. In addition, in the test with Aromatase (Homo sapiens), the Potency entry was “inactive”.
For `CCC(CO)(CO)CO`, the Potency result in [1], in [2], in [3], in test [4], in test [5] and in [6] was “inactive” each time. Also, the Potency result (in test [7]; in test [8]; in [9]; in the test with Aromatase (Homo sapiens)) was “inactive” in each case.
For `COC1CCC=CO1` (stereo not given), the Potency result in [1], in [2], in test [3], in test [4], in [5] and in test [7] was “inactive” throughout. For the same compound, the Potency result (in [8]; in [9]; with Aromatase (Homo sapiens)) was “inactive” in each case.
For the compound `CCCCCCC(O)CCOC(C)=O` (stereo not given), the Potency result in test [1], in test [2], in test [3], in test [4], in test [5] and in test [6] was “inactive” each time. Besides, the Potency result (in [7]; in test [9]; with Aromatase (Homo sapiens)) was “inactive” throughout.
For `CC(C)(C)NCC(O)COc1cccc2c1C[C@H](O)[C@H](O)C2` (stereo not given in full), the Potency result in test [1], in [2], in test [3], in test [4], in test [5] and in [6] was “inactive” throughout. Moreover, the Potency result (in test [7]; in test [8]; in test [9]; in the test with Aromatase (Homo sapiens)) was “inactive” in each case.
Turning to `CC(C)N(C)C`, the Potency result in test [1], in [2], in test [3], in test [4], in [5] and in [6] was “inactive” throughout. The Potency result (in test [7]; in test [8]; in [9]; in the test with Aromatase (Homo sapiens)) was “inactive” each time.
With `O=C(O)CNC(=O)c1ccccc1I`, the Potency result in test [1], in test [2], in test [3], in test [4], in test [5] and in test [6] was “inactive” throughout. Further, the Potency result (in [7]; in [9]; in the test with Aromatase (Homo sapiens)) was “inactive” in each case.
Turning to `CCCCCCCCCCCCCCCC(=O)OCC`, the Potency entry in test [1], in test [2], in test [3], in [4], in test [5] and in test [6] was “inactive” each time. Moreover, the Potency result (in test [7]; in test [8]; in test [9]; in the test with Aromatase (Homo sapiens)) was “inactive” throughout.
Turning to `CC(=O)Oc1cccc(O)c1`, the Potency result in test [1], in [2], in test [3], in test [4], in test [5] and in test [6] was “inactive” in each case. The Potency entry (in test [7]; in test [9]; in the test with Aromatase (Homo sapiens)) was “inactive” in each case.
On to `C=C(C)C(=O)OCCC(F)(F)C(F)(F)C(F)(F)C(F)(F)C(F)(F)C(F)(F)F`, for which the Potency result in [1], in test [2], in test [3], in test [4], in [5] and in test [6] was “inactive” in each case. For the same compound, the Potency entry (in test [7]; in test [8]; in [9]; with Aromatase (Homo sapiens)) was “inactive” each time.
Turning to `CC(=O)C(=O)CC(C)C`, the Potency result in [1], in test [2], in test [3], in test [4], in test [5] and in [6] was “inactive” each time. The Potency entry (in test [8]; in test [9]; with Aromatase (Homo sapiens)) was “inactive” each time. Besides, the Potency in test [7] was 34.2 µM (active).
As to `CCCCC(CC)COS(=O)(=O)O` (stereo not given), the Potency result in test [1], in test [2], in test [3], in test [4], in test [5] and in test [6] was “inactive” each time. In addition, the Potency result (in test [7]; in [8]; in test [9]; with Aromatase (Homo sapiens)) was “inactive” throughout.
With `Cc1ccc2c(c1)CCCN2`, the Potency result in test [1], in test [2], in test [3], in test [4], in [5] and in test [6] was “inactive” throughout. Besides, the Potency result (in test [7]; in [9]; with Aromatase (Homo sapiens)) was “inactive” in each case.
